# Data published in PubChem BioAssay (NCATS).
# Inconclusive results are not listed. Where a call stands in place of a potency, no number is given. Active and inactive are the calls of the source. Calls come from the whole dose curve; as a rule, active = well fitted cell-killing curve with a large enough effect; inconclusive = small, poorly fitted or top-dose-only effect, or effect the other way; inactive = no such curve, though single readings can be large or run the other way.
# Experiment: Viability qHTS for spleen associated tyrosine kinase inhibitor (SYKi) naive MV4-11 cells (AID 1963823); note: nearly all actives have a fitted effect of over 40% in size
# Settings: MV4-11 AML viability, CellTiter-Glo luminescence, 72 h; series mostly up to 45 µM
# Outline: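 SYKi-naive MV4-11 AML cells, 500 per well, were exposed to library compounds for 72 hr at 37 C, 5% CO2. Viability was then read by CellTiter-Glo luminescence after 10 min at room temperature.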
# Potency is the fitted concentration of half-maximal effect.
row,SMILES,Potency
1,CCCCCCCCCCCCSCCOCCO,inactive
2,Cc1ncc(CSSCc2cnc(C)c(O)c2CO)c(CO)c1O,inactive
3,CN(C)/N=N/c1nc[nH]c1C(N)=O,inactive
4,O=C(O)Cc1ccc(OCCNC[C@H](O)c2ccccc2)cc1,inactive
5,CC(=O)OCC(=O)[C@@]1(O)CC[C@H]2[C@@H]3CCC4=CC(=O)C=C[C@]4(C)[C@H]3[C@@H](O)C[C@@]21C,inactive
6,O=C1NC(=O)/C(=C\c2ccc(-c3ccc(F)cc3)o2)S1,14.8 µM (active)
7,COc1ccc(S(=O)(=O)N2CCc3cccc(-c4ccncc4)c32)cc1,0.833 µM (active)
8,COc1ccc(C(=O)N2CCN(c3ccc4c(c3)CCC(=O)N4)CC2)cc1OC,inactive
9,O=C(NNc1ccccc1)c1ccncc1,inactive
10,O=[N+]([O-])c1cccc(S(=O)(=O)NCCNS(=O)(=O)c2cccc([N+](=O)[O-])c2)c1,inactive
11,CC[C@H](CC[C@@H](C)[C@H]1CC[C@H]2[C@@H]3CC=C4C[C@@H](O)CC[C@]4(C)[C@H]3CC[C@]12C)C(C)C,inactive
12,C[C@]12CCC(=O)C=C1CC[C@@H]1[C@@H]2CC[C@@]2(C)[C@H]1CC[C@]2(O)C(=O)CO,inactive
13,C1CCN2C[C@@H]3C[C@@H](CN4CCCC[C@@H]34)[C@H]2C1,inactive
14,O=C(O)CCn1c2c(c3ccccc31)C[C@H](NS(=O)(=O)c1ccc(F)cc1)CC2,inactive
15,Cc1cc2c(OCC(CNC(C)(C)C)OC(=O)c3ccccc3)cccc2[nH]1 (stereo unspecified),inactive
16,COc1cc2c(cc1OCCCN1CCCC1)N=C(N)C21CCC1,inactive
